Growth data for 15 compounds are collected here from PubChem BioAssay (NCI).

Among the test systems are SR leukemia; RPMI-8226 leukemia; OVCAR-8 ovarian; OVCAR-5 ovarian; OVCAR-4 ovarian; SK-OV-3 ovarian; IGROV1 ovarian; OVCAR-3 ovarian; HS 578T breast; NCI/ADR-RES ovarian.
Test in all cases: NCI-60 one-dose screen, 48 h (100 = growth as untreated, 0 = no growth, -100 = all killed)
What all share (conditions): 10 µM unless noted

Values joined by “and” are separate entries in the source; they are usually repeats but may differ in a detail not shown here. Equal entries are not always repeated. The panel holds about 83,000 compounds, 20% with a hit somewhere; the sample as a whole holds those more often.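 Activity criterion: percent growth below 10, measured after cells in 96-well plates were exposed to a single compound concentration for 48 hours.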 Where a structure was tested more than once in an assay, its records may differ in their call. Active and inactive are the calls of the source.

For the compound `COc1c(/C(C)=N/N=c2sc(C(C)=O)nn2-c2ccc(Cl)cc2)c(Oc2ccccc2)c(OC)c2occc12`, the growth is 107% (inactive) and 104% (inactive) in the experiment on SR leukemia; 107% (inactive) and 96.3% (inactive) in the experiment on RPMI-8226 leukemia; 102% (inactive) in the experiment with OVCAR-8 ovarian; 104% (inactive) and 97.7% (inactive) in the experiment on OVCAR-5 ovarian; 102% (inactive) and 97.9% (inactive) in the experiment with OVCAR-4 ovarian; 137% (inactive) and 107% (inactive) in the experiment with SK-OV-3 ovarian. Also, the growth was 102% (inactive) and 94.5% (inactive) in the experiment on IGROV1 ovarian; 102% (inactive) with OVCAR-3 ovarian; 103% (inactive) in the experiment on HS 578T breast; 96.5% (inactive) and 99.7% (inactive) with NCI/ADR-RES ovarian.
In the case of `O=C(N/N=C/c1ccc2c(c1)OCO2)c1ccncc1`, the growth in the experiment on SR leukemia is 113% (inactive) and 134% (inactive); in the experiment on RPMI-8226 leukemia it was 111% (inactive) and 103% (inactive); with OVCAR-8 ovarian, 100% (inactive) and 109% (inactive); in the experiment on OVCAR-5 ovarian, 98.7% (inactive) and 113% (inactive); in the experiment on OVCAR-4 ovarian, 103% (inactive) and 98.7% (inactive); in the experiment with SK-OV-3 ovarian, 101% (inactive) and 104% (inactive). In addition, the growth with IGROV1 ovarian was 88.7% (inactive) and 86.6% (inactive); with OVCAR-3 ovarian, 106% (inactive) and 96.5% (inactive); in the experiment on HS 578T breast it was 103% (inactive) and 102% (inactive); with NCI/ADR-RES ovarian, 101% (inactive) and 106% (inactive).
Take `O=C(Cc1cccc2ccccc12)N/N=C/c1ccc2c(c1)CCC2`: the growth in the experiment on SR leukemia was 23% (inactive); in the experiment with RPMI-8226 leukemia it was 75.1% (inactive); in the experiment on OVCAR-8 ovarian, 72.3% (inactive); in the experiment on OVCAR-5 ovarian it was 80.9% (inactive); with OVCAR-4 ovarian, 104% (inactive); in the experiment on SK-OV-3 ovarian it was 83.2% (inactive). Further, the growth with IGROV1 ovarian is 47.8% (inactive); in the experiment with OVCAR-3 ovarian it was 75.8% (inactive); with HS 578T breast it was 85.3% (inactive); with NCI/ADR-RES ovarian, 31% (inactive).
As to `O=C(N/N=C/c1ccccc1)N/N=C/c1ccccc1`, the growth is 93.8% (inactive) and 106% (inactive) in the experiment on SR leukemia; 104% (inactive) and 100% (inactive) with RPMI-8226 leukemia; 103% (inactive) and 107% (inactive) with OVCAR-8 ovarian; 109% (inactive) and 105% (inactive) in the experiment on OVCAR-5 ovarian; 115% (inactive) in the experiment on OVCAR-4 ovarian; 106% (inactive) and 111% (inactive) in the experiment on SK-OV-3 ovarian. Moreover, the growth in the experiment with IGROV1 ovarian is 99.9% (inactive) and 106% (inactive); with OVCAR-3 ovarian, 120% (inactive); with HS 578T breast, 118% (inactive) and 91.7% (inactive); with NCI/ADR-RES ovarian it was 114% (inactive) and 106% (inactive).
Regarding `COC(=O)/C=C/c1cc(O)c2c(c1)C(C(=O)OC)C(c1ccc(O)c(O)c1)O2` (stereo not given), the growth with SR leukemia was 5.46% (active) and 10.8% (inactive); in the experiment on RPMI-8226 leukemia, 36% (inactive) and 34.4% (inactive); in the experiment with OVCAR-8 ovarian, 13.3% (inactive) and 14.7% (inactive); in the experiment with OVCAR-5 ovarian, 69.3% (inactive) and 54.7% (inactive); in the experiment with OVCAR-4 ovarian, 52.9% (inactive) and 43.8% (inactive); with SK-OV-3 ovarian it was 43.1% (inactive) and 29.2% (inactive). The growth in the experiment on IGROV1 ovarian is 44.6% (inactive) and 38.3% (inactive); in the experiment on OVCAR-3 ovarian, -1.91% (active) and 9.26% (active); with HS 578T breast, 33.2% (inactive) and 44.9% (inactive); with NCI/ADR-RES ovarian, 18.3% (inactive) and 15.8% (inactive).
As to `c1ccc2cc(C[n+]3ccn(Cc4ccc5ccccc5n4)c3)ccc2c1`, the growth is -3.69% (active) and 31.5% (inactive) in the experiment on SR leukemia; 3.76% (active) and 13.1% (inactive) in the experiment on RPMI-8226 leukemia; 1.74% (active) and 23.8% (inactive) in the experiment on OVCAR-8 ovarian; 13.4% (inactive) and 50.9% (inactive) with OVCAR-5 ovarian; 11.5% (inactive) and 33.7% (inactive) with OVCAR-4 ovarian; -11.7% (active) and 34.2% (inactive) with SK-OV-3 ovarian. Further, the growth in the experiment on IGROV1 ovarian is 11.6% (inactive) and 25.1% (inactive); in the experiment with OVCAR-3 ovarian it was -1.69% (active) and 21.7% (inactive); in the experiment on HS 578T breast, 27.8% (inactive) and 33% (inactive); with NCI/ADR-RES ovarian it was 103% (inactive) and 102% (inactive).
Consider `CN(C)c1ccc2nc3ccc(N)cc3[n+](-c3ccccc3)c2c1`, for which the growth with SR leukemia is 18.6% (inactive) and 11% (inactive); in the experiment on RPMI-8226 leukemia it was 8.36% (active) and 13.7% (inactive); in the experiment with OVCAR-8 ovarian, 19.4% (inactive) and -16.6% (active); with OVCAR-5 ovarian, 87.1% (inactive) and -46.4% (active); in the experiment on OVCAR-4 ovarian, 29.2% (inactive) and 1.54% (active); in the experiment on SK-OV-3 ovarian, 74.1% (inactive) and 30.9% (inactive). Further, the growth is 12.8% (inactive) and 13.7% (inactive) with IGROV1 ovarian; 23.5% (inactive) and -18.1% (active) in the experiment on OVCAR-3 ovarian; 31.7% (inactive) and 23.4% (inactive) in the experiment on HS 578T breast; 92% (inactive) and 26% (inactive) in the experiment on NCI/ADR-RES ovarian.
As for `CNc1ccc2nc3ccc(=[N+](C)C)cc-3sc2c1`, the growth in the experiment on SR leukemia is 20.3% (inactive) and 28.5% (inactive); in the experiment with RPMI-8226 leukemia it was 21.3% (inactive) and 8.61% (active); with OVCAR-8 ovarian, -15.7% (active) and -26.8% (active); in the experiment with OVCAR-5 ovarian it was -8.49% (active) and -6.9% (active); in the experiment with OVCAR-4 ovarian it was -14.7% (active); in the experiment with SK-OV-3 ovarian, 35.2% (inactive) and 18.6% (inactive). For the same compound, the growth in the experiment on IGROV1 ovarian is 3.81% (active) and -25.6% (active); in the experiment on OVCAR-3 ovarian, -7.57% (active) and -9.51% (active); in the experiment with HS 578T breast it was -15% (active) and 20.2% (inactive); in the experiment with NCI/ADR-RES ovarian, 2.25% (active) and 1.64% (active).
Consider `CN1CCN(CCC=C2c3ccccc3Sc3ccc(S(=O)(=O)N(C)C)cc32)CC1`, for which the growth in the experiment with SR leukemia was 2.47% (active); in the experiment with RPMI-8226 leukemia it was 26.4% (inactive) and 23.4% (inactive); in the experiment on OVCAR-8 ovarian, 83.8% (inactive) and 95.7% (inactive); with OVCAR-5 ovarian it was 80.1% (inactive); with OVCAR-4 ovarian, 80.6% (inactive) and 85.2% (inactive); in the experiment on SK-OV-3 ovarian, 87.7% (inactive) and 96.7% (inactive). The growth is 62.1% (inactive) and 58.2% (inactive) with IGROV1 ovarian; 91.4% (inactive) and 71.7% (inactive) in the experiment with OVCAR-3 ovarian; 52.5% (inactive) and 65.4% (inactive) in the experiment on HS 578T breast; 74.7% (inactive) and 84.9% (inactive) with NCI/ADR-RES ovarian.
Turning to `COc1cc2nc(N3CCN(C(=O)C4COc5ccccc5O4)CC3)nc(N)c2cc1OC` (stereo not given), the growth in the experiment on SR leukemia is 70.4% (inactive) and 83.6% (inactive); in the experiment with RPMI-8226 leukemia it was 100% (inactive) and 86.9% (inactive) and 102% (inactive); in the experiment on OVCAR-8 ovarian, 91.7% (inactive) and 94.7% (inactive) and 101% (inactive); with OVCAR-5 ovarian, 127% (inactive) and 112% (inactive) and 96.7% (inactive); in the experiment on OVCAR-4 ovarian, 92.4% (inactive) and 93.2% (inactive) and 98.9% (inactive); in the experiment on SK-OV-3 ovarian, 114% (inactive) and 103% (inactive) and 105% (inactive). In addition, the growth was 93.4% (inactive) and 109% (inactive) and 95.6% (inactive) in the experiment on IGROV1 ovarian; 107% (inactive) and 109% (inactive) and 103% (inactive) in the experiment on OVCAR-3 ovarian; 93.7% (inactive) and 118% (inactive) in the experiment on HS 578T breast; 93.9% (inactive) and 97.6% (inactive) and 110% (inactive) with NCI/ADR-RES ovarian.
For the compound `NC(=O)c1ccccc1OCC(O)CO` (stereo not given), the growth in the experiment with SR leukemia is 94.9% (inactive); in the experiment on RPMI-8226 leukemia it was 99% (inactive); in the experiment on OVCAR-8 ovarian, 104% (inactive); in the experiment on OVCAR-5 ovarian it was 99.5% (inactive); with OVCAR-4 ovarian, 103% (inactive); with SK-OV-3 ovarian it was 109% (inactive). Further, the growth in the experiment on IGROV1 ovarian is 108% (inactive); in the experiment on OVCAR-3 ovarian, 106% (inactive); with HS 578T breast, 117% (inactive); in the experiment with NCI/ADR-RES ovarian, 119% (inactive).
As to `C=C1C(=O)O[C@H]2[C@H]1CC/C(COC(=O)NC1CCC(O)CC1)=C\CC[C@@]1(C)O[C@@H]21` (stereo not given in full), the growth in the experiment on SR leukemia was 27.3% (inactive) and 23.4% (inactive); in the experiment on RPMI-8226 leukemia, 61.4% (inactive) and 54.9% (inactive); in the experiment with OVCAR-8 ovarian it was 77.1% (inactive) and 79.6% (inactive); with OVCAR-5 ovarian, 83.9% (inactive) and 83.6% (inactive); in the experiment with OVCAR-4 ovarian, 77.8% (inactive) and 76% (inactive); in the experiment on SK-OV-3 ovarian it was 103% (inactive) and 104% (inactive). Besides, the growth in the experiment with IGROV1 ovarian was 97.4% (inactive) and 78.2% (inactive); with OVCAR-3 ovarian, 44.5% (inactive) and 46.5% (inactive); with HS 578T breast, 92% (inactive) and 87.6% (inactive); in the experiment with NCI/ADR-RES ovarian, 99.8% (inactive) and 100% (inactive).
Consider `OC1CCC(Oc2cccc3cnc(Nc4ccc5nc[nH]c5c4)nc23)CC1` (stereo not given), for which the growth in the experiment on SR leukemia was -15.3% (active) and -4.18% (active); in the experiment with RPMI-8226 leukemia, -16.7% (active) and 55% (inactive); with OVCAR-8 ovarian, 5.91% (active) and 52.6% (inactive); in the experiment on OVCAR-5 ovarian, 24.2% (inactive) and 41.7% (inactive); in the experiment with OVCAR-4 ovarian, 15.7% (inactive) and 73.9% (inactive); in the experiment with SK-OV-3 ovarian, 8.38% (active) and 57.4% (inactive). Also, the growth with IGROV1 ovarian is 19.1% (inactive) and 52.3% (inactive); with OVCAR-3 ovarian it was 5.57% (active) and 53.7% (inactive); with HS 578T breast, -7.28% (active) and 15.8% (inactive); in the experiment on NCI/ADR-RES ovarian it was 9.41% (active) and 83.2% (inactive).
Regarding `OC(CSc1ccccc1)CN1CCN(c2cccc(Cl)c2)CC1` (stereo not given), the growth in the experiment with SR leukemia is 87.2% (inactive) and 102% (inactive); in the experiment on RPMI-8226 leukemia, 92.9% (inactive) and 97.3% (inactive); in the experiment on OVCAR-8 ovarian, 98.9% (inactive) and 101% (inactive); with OVCAR-5 ovarian, 105% (inactive) and 96.9% (inactive); with OVCAR-4 ovarian it was 97.1% (inactive) and 107% (inactive); in the experiment with SK-OV-3 ovarian, 105% (inactive) and 107% (inactive). Moreover, the growth in the experiment on IGROV1 ovarian was 105% (inactive) and 122% (inactive); in the experiment on OVCAR-3 ovarian, 120% (inactive) and 101% (inactive); with HS 578T breast, 118% (inactive) and 88.7% (inactive); in the experiment with NCI/ADR-RES ovarian it was 99.6% (inactive) and 88.7% (inactive).
Consider `O=C1OC2(c3ccccc31)c1ccc(O)c(O)c1Oc1c2ccc(O)c1O`, for which the growth with SR leukemia is -17.7% (active) and 101% (inactive); in the experiment on RPMI-8226 leukemia it was 113% (inactive) and 109% (inactive); in the experiment on OVCAR-8 ovarian, 107% (inactive); in the experiment with OVCAR-5 ovarian it was 92.1% (inactive) and 115% (inactive); in the experiment with OVCAR-4 ovarian, 89.7% (inactive) and 108% (inactive); in the experiment on SK-OV-3 ovarian it was 106% (inactive) and 98.8% (inactive). Further, the growth in the experiment on IGROV1 ovarian is 117% (inactive) and 124% (inactive); in the experiment on OVCAR-3 ovarian, 98.7% (inactive) and 107% (inactive); in the experiment with HS 578T breast it was 112% (inactive) and 132% (inactive); in the experiment on NCI/ADR-RES ovarian, 107% (inactive) and 104% (inactive).
